# Screens as filed in PubChem.
# SUMO Mot1 rescue – blocks SUMOylation pathway, rescuing yeast Mot1-301 growth. growth rescue, % at 18.8 µM. actives 1% (n = 320,000). S. cerevisiae Mot1-301 growth rescue, ATP luminescence, 38.5C; percent above DMSO median, 100 means doubled;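 active means every valid replicate shows activation above 250% relative to neutral control wells; inactive means the rest, any valid replicate at or below 250%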
# PfM18AAP inh – blocks P. falciparum M18 aspartyl aminopeptidase; AID 1822; actives 1.2% (n = 290,000); recombinant PfM18AAP, H-Glu-NHMec fluorogenic cleavage; inhibition, % at 7.35 µM;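 active means inhibition above the campaign mean inhibition over all tested compounds plus 3 SD, cut at about 28% in these data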
# ALR H2O2 inh – inhibitors of human sulfhydryl oxidase ALR. actives 3.8% (n = 290,000). AID 485317. inhibition, % (concentration not given with the values). purified ALR, DTT oxidation, H2O2 HRP-luminol luminescence. P55789;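 active means mean replicate inhibition above about 79%, with every replicate also reaching it, limit read from the data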
# Target sequence (P55789 whole entry, looked up): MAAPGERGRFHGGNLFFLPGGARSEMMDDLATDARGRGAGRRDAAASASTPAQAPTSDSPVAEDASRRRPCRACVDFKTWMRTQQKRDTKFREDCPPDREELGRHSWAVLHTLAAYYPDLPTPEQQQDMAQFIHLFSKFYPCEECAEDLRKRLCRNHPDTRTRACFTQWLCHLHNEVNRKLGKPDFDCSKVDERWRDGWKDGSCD
# HIF act – HIF pathway transcriptional activation | U2OS HRE-luciferase reporter, luminescence; normalized: DMSO 0%, desferrioxamine 100% | activation, % at 7.5 µM (by protocol) | actives 0.32% (n = 300,000) | AID 1910;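 active means mean activation of at least 10% of the iron chelator positive control signal, with at least half of replicates also reaching 10%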
# Hits are given with their value; . = inactive; / = no result given; + = active, no number. Compounds with a hit are over-represented: about 5.3% of the library has one in this group of screens.
SMILES,SUMO Mot1 rescue,PfM18AAP inh,ALR H2O2 inh,HIF act
CCCCN1CCc2c([nH]c3c(C)cccc23)C1=O,.,.,.,.
C/C(CC(=O)Nc1ccc(N(C)C)cc1)=N\NC(=O)c1ccc([N+](=O)[O-])cc1Cl,.,.,99.6,.
Cc1cc(C(=O)Nc2c(F)cc(F)cc2Br)c(C)o1,.,.,96,.
O=C(NCc1cccs1)C1CC(=O)N(Cc2ccccc2)C1 (configuration not stated),.,/,.,/
Cc1ccc(-n2nc(C)c(NC(=O)CCl)c2C)cc1,.,.,.,.
Nc1ccc(C(=O)Nc2ccc3nc(-c4ccncc4)[nH]c3c2)cc1,.,.,.,256
COc1cccc(-c2cc(C(F)(F)F)n3nc(N)nc3n2)c1,.,.,95.4,.
CC(=O)Nc1cc(NC(C)=O)c(N=Nc2ccccc2)cc1C,.,.,.,.
COC(=O)c1sc(N2C(=O)C(O)=C(C(=O)c3ccc(C)o3)C2c2cc(OC)ccc2OC)nc1C (configuration not stated),.,.,.,.
CCOC(=O)C1C(=O)NC(c2ccccc2)=NC1c1ccc(F)cc1 (configuration not stated),.,.,98.1,.
Cc1cccc(CC(C)NC(=O)c2oc3c(F)cccc3c2C)n1 (configuration not stated),.,.,.,.
Cc1ccc(NC(=S)NCCc2ccccc2)nc1,/,29.1,.,.
CC(C)(C)c1ccc(/C=N/Nc2cccc(C(=O)O)c2)cc1,.,30,.,.
Fc1ccc(-c2noc(C3CCN(Cc4cccnc4)CC3)n2)cc1,847.5,.,.,.
COc1cc(O)cc2occ(-c3ccc(O)cc3)c(=O)c12,.,.,98,.
O=C(O)c1cccc(N/N=C/c2cc(Br)cc(Br)c2O)c1,.,.,98,.
CC1CC(C)CN(CC(C)(C)NS(=O)(=O)c2ccc(Cl)cc2)C1 (configuration not stated),276.0,.,.,.
Nc1ccc(-c2nc3ccccc3[nH]2)cc1,.,.,98,/
O=C(Nc1nc(-c2ccccc2)cs1)NC1CCCCC1,.,.,.,/
CC(C)C(NS(=O)(=O)c1cccs1)C(=O)NCCN1CCN(c2ccccc2)CC1 (configuration not stated),.,.,99,.
Cn1c(N)c(Sc2ccccc2[N+](=O)[O-])c(=O)n(C)c1=O,.,.,.,.
COc1cccc(C(=O)N(Cc2ccc(N(C)C)cc2)C2CCS(=O)(=O)C2)c1 (configuration not stated),.,.,88,.
CC(C)c1nc(CNC(=O)CCc2nnc(-c3ccsc3)o2)cs1,.,.,.,49.4
CCC(C)(C)NC(=O)C(c1ccncc1)N(C(=O)c1sc(C)nc1C)c1ccc(F)cc1 (configuration not stated),.,.,.,.
O=[N+]([O-])c1cc(S(=O)(=O)N2CCCC2)ccc1O,.,.,.,.
SMILES,SUMO Mot1 rescue,PfM18AAP inh,ALR H2O2 inh,HIF act
N#Cc1c(-c2ccccc2)nc(SCc2nc(N)nc(N3CCCCC3)n2)[nH]c1=O,.,.,97.3,.
CC(=O)Nc1ccc(SCC(=O)N(CCC#N)c2ccc(C)cc2)cc1,.,.,97,.
O=C(CNC(=O)c1ccccc1Br)N/N=C/c1ccccc1O,.,.,.,.
CC(C)=NNc1cc([N+](=O)[O-])cc2c1C(=O)N(C)S2=O (configuration not stated),.,30,.,.
O=C(OCCN1CCCCC1)c1cccc(Cl)c1,.,.,.,.
Nc1ccc(-c2nc3c(ccc4ccccc43)[nH]2)cc1,.,.,99,.
CCNC(=O)c1c(O)c2c([nH]c1=O)CCCC2,.,.,.,.
Cc1ccccc1NS(=O)(=O)c1ccc(OCC(=O)NCc2cccnc2)cc1,385,.,/,/
COc1ccc(S(=O)(=O)c2c(C)c(NS(=O)(=O)c3ccccc3)cc(C)c2O)cc1,.,.,.,.
CSCC[C@H](NC(=O)[C@H]1CC[C@H](CNC(=O)[C@@H](N)Cc2ccccc2)CC1)C(=O)O,.,.,.,.
CN(c1ccccc1)S(=O)(=O)c1ccc(NC(=O)c2ccccc2C(=O)O)cc1,.,/,.,.
